# Data: PubChem BioAssay (NCATS)
# Records with an inconclusive call do not appear. Entries that show only a call come without a potency. Some compounds were tested as several samples or in several runs, with calls that do not always agree. Active and inactive are the calls of the source. Unless noted, calls come from the whole dose curve; as a rule, active = well fitted curve in the direction sought with a large enough effect; inconclusive = small, poorly fitted or top-dose-only effect, or another doubt; inactive = no such curve, though single readings can be large; an effect the other way counts as inactive or inconclusive.
# Tests used:
# [1] = biological target: Tyrosine-protein kinase Yes (Homo sapiens) (UniProt P07947); experiment: qHTS for small molecule inhibitors of Yes1 kinase: Primary Screen (AID 686947); note: potency is the fitted concentration of half-maximal effect; nearly all actives have a fitted effect of over 60% in size
# Procedure, shortened: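 ADP-Glo luminescence reports ADP formed by 4 nM Yes1 phosphorylating poly(E4Y) (0.3 mg/mL) with 0.1 mM ATP for 60 min at room temperature, following 20 min compound preincubation; normalised between DMSO wells with and without enzyme.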
# [2] = qHTS for small molecule inhibitors of Yes1 kinase: Counter Assay (AID 686950);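 note: no kinase present so only ADP-Glo detection of a fixed ADP amount is tested; luminescence from ADP-Glo reporting ADP in a fixed ATP and ADP mixture; series mostly up to about 77 µM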
# Procedure, shortened: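 Measuring interference with ADP-Glo, the assay ran 60 min at room temperature on an ATP/ADP mix lacking enzyme. Values were normalized to ATP-plus-ADP (maximum) and ATP-only (minimum) DMSO controls.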
# [3] = P-glycoprotein substrates identified in KB-3-1 adenocarcinoma cell line, qHTS therapeutic library screen (AID 1346986); note: nearly all actives have a fitted effect of over 60% in size;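 note: potency is the fitted concentration of half-maximal effect; potency is for cytotoxicity meaning loss of cell viability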
# Procedure, shortened: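 72 h cell-killing screen, 500 cells/well, CellTiter-Glo luminescence. Paired lines KB-3-1/KB-8-5-11; P-gp dependence checked by tariquidar co-treatment and HEK-293 MDR-19 versus empty-vector cells.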
# [4] = P-glycoprotein substrates identified in KB-8-5-11 adenocarcinoma cell line, qHTS therapeutic library screen (AID 1346987); note: nearly all actives have a fitted effect of over 65% in size; note: potency is the fitted concentration of half-maximal effect
# Procedure, shortened: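 Luminescence from CellTiter-Glo, read 5 min after addition, quantified survival of KB-8-5-11 (P-gp-overexpressing) cells exposed to compounds for 72 h. AC50 was derived from concentration-response curves.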
# [5] = Primary qHTS for inhibitors of nuclear receptor binding SET domain protein 2 (NSD2) in an isogenic RCH-ACV NSD2 p.E1099K mutant (9B) (AID 1645876); note: nearly all actives have a fitted effect of over 70% in size; note: potency is the fitted concentration of half-maximal effect
# [6] = Primary qHTS for inhibitors of nuclear receptor binding SET domain protein 2 (NSD2) in an RCH-ACV wild type WT cells (2C) (AID 1645877); note: nearly all actives have a fitted effect of over 70% in size; note: potency is the fitted concentration of half-maximal effect
# [7] = biological target: Glutathione peroxidase 1 (Homo sapiens) (UniProt P07203); experiment: Primary qHTS Assay for Inhibitors of Recombinant Selenoprotein Glutathione Peroxidase 1 (GPX1) (AID 1845191); note: nearly all actives have a fitted effect of over 65% in size
# Procedure, shortened: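 GPX1 10 nM, GR 100 nM, GSH 1 mM, NADPH 0.5 mM, CHP 0.5 mM (final). 30-min cpd preincubation, RT. Ex340/Em450 read t=0, t=15 min.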
# [8] = qHTS drug screen for cell cycle checkpoint inhibitors in PARPi-resistant BRCA-mutant ovarian cancer cell lines. (AID 1963452; calls by dose curve); details: PEO1/OlaR viability, CellTiter-Glo luminescence, 96 h, stronger effect = lower value
# Procedure, shortened: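 PEO1, PEO4 and PEO1/OlaR ovarian cancer cells, 600 per well, exposed 96 h at 37C to a dilution series. Viability read by CellTiter-Glo luminescence, normalized to DMSO and empty wells; activity summarized as Z-AUC.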
# [9] = Viability counterscreen for antagonist of constitutive androstane receptor (CAR) against the NCATS DSHEA and TCM libraries (AID 1794837);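 note: compound exposure lasted 24 h before viability reading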
# Procedure, shortened: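 Cells: HepG2 line carrying CYP2B6 reporter and hCAR, seeded and attached 5 h. Then pin-transferred test substances plus agonist CITCO at 48 uM final; 24 h incubation; fluorogenic viability reagent, 1 h.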
# [10] = Viability counterscreen for agonist of constitutive androstane receptor (CAR) against the NCATS DSHEA and TCM libraries (AID 1794838);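 note: HepG2 cells with CYP2B6 reporter and hCAR plus 0.75 µM PK11195 antagonist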
# Procedure, shortened: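 Cell health was measured as CellTiter-Fluor signal in HepG2-CYP2B6-hCAR cells treated for 24 h with substances alongside the hCAR antagonist PK11195 (0.75 uM final).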
# [11] = biological target: Nuclear receptor subfamily 1 group I member 3 (Homo sapiens) (UniProt Q14994); experiment: Primary qHTS for agonist of constitutive androstane receptor (CAR) against the NCATS DSHEA and TCM libraries (AID 1794839);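 note: HepG2 cells expressing human CAR with a CYP2B6 reporter plus PK11195 antagonist; luciferase reporter luminescence read with ONE-Glo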
# Procedure, shortened: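 qHTS, agonist mode: HepG2-CYP2B6-hCAR, 2,500 cells/well, 5 h attach; cpds + PK11195 0.75 µM final; 24 h, 37 °C, 5% CO2. Readouts: CellTiter-Fluor (405/540 nm), then ONE-Glo luminescence.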
# [12] = HepG2 viability counterscreen (readout 2: ATP content) against the NCATS DSHEA and TCM libraries (AID 1794840)
# Procedure, shortened: (§1)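 Same wells read twice: first fluorescence from cleaved GF-AFC substrate (25 uM final, 30 min, 37C) for live-cell protease, then CellTiter-Glo luminescence after 30 min at room temperature for ATP. HepG2 cells were exposed ~24 h to substances.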
# [13] = HepG2 viability counterscreen (readout 1: protease activity) against the NCATS DSHEA and TCM libraries (AID 1794841);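 note: cells exposed to compounds for about 24 h before the protease read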
# Procedure, shortened: as §1
# [14] = biological target: Cytochrome P450 2D6 (Homo sapiens) (UniProt P10635); experiment: qHTS for inhibitors of CYP2D6 against the NCATS DSHEA and TCM libraries (AID 1919972)
# Procedure, shortened: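 CYP2D6 enzyme with pro-luciferin substrate in manufacturer buffer (typically 100 mM KPO4), preincubated 15 min RT with substances (most at 19.5 nM upward); NADPH regeneration system (1x) started 30–45 min RT reaction; P450-Glo luminescence read after 30 min; quinidine as intraplate control.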
# [15] = biological target: Cytochrome P450 2C9 (Homo sapiens) (UniProt P11712); experiment: qHTS for inhibitors of CYP2C9 against the NCATS DSHEA and TCM libraries (AID 1919973); note: potency is the fitted concentration of half-maximal effect
# Procedure, shortened: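 Concentration-response screening with isoform-matched pro-luciferin substrates. The CYP reaction was initiated by NADPH regenerating solution and ran 30-45 min in darkness at room temperature.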
# [16] = KB-3-1 P-gp reporter qHTS against the NCATS DSHEA and TCM libraries (AID 1919975)
# Procedure, shortened: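 KB-3-1 parental line, 1536-well qHTS: cells seeded, ~4 h attachment, pintool compound addition, ~72 h at 37C, then CellTiter-Glo, 30 min RT, luminescence. Concentration-response format.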
# [17] = biological target: Cytochrome P450 1A2 (Homo sapiens) (UniProt P05177); experiment: qHTS for inhibitors of CYPIA2 against the NCATS DSHEA and TCM libraries (AID 1919976);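 note: light from luciferin formed by CYP1A2 from a pro-luciferin substrate; series mostly up to about 37 µM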
# Procedure, shortened: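 Enzyme and pro-luciferin substrate, or substrate alone as no-enzyme background, are pre-incubated with test samples for 15 min at room temperature. NADPH regeneration system (1x final) initiates a 30-45 min dark reaction; luciferase detection reagent follows before luminescence reading.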
# [18] = qHTS Counterscreen for compound interference against the NCATS DSHEA and TCM libraries (AID 1919978); details: firefly luciferase detection reagent interference, luminescence;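 note: compounds preincubated with 1 µM D-luciferin or buffer before detection reagent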
# Procedure, shortened: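 Compounds, titrated from 19.5 nM to 39.8 uM final, were pinned onto 1 uM D-luciferin or plain 100 mM potassium phosphate. After 15 min at room temperature, luciferin detection reagent was added for 30 min before the luminescence read.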
# [19] = Dual reporter qHTS for agonist of Pregnane X Receptor (hPXR) against the NCATS DSHEA and TCM libraries: Fluorescence readout (AID 1920058)
# Procedure, shortened: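 Cells were plated at 2000 per well and allowed to attach for 5 h. Test substances were pinned in and incubated roughly 24 h. CellTiter-Fluor was then added and fluorescence measured after 1 h.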
# [20] = biological target: Nuclear receptor subfamily 1 group I member 2 (Homo sapiens) (UniProt O75469); experiment: Dual reporter qHTS for agonist of Pregnane X Receptor (hPXR) against the NCATS DSHEA and TCM libraries: Luminescence readout (AID 1920059)
# Procedure, shortened: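 hPXR-LucHepG2 cells in phenol red-free DMEM with 5% charcoal-stripped FBS, 2000 cells/well, attached 5 h, then exposed 24 h at 37C to compounds; rifampicin as positive agonist control (2.8 nM–92 uM). Luciferase luminescence read.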
# [21] = biological target: Nuclear receptor subfamily 1 group I member 2 (Homo sapiens) (UniProt O75469); experiment: Dual reporter qHTS for antagonist of Pregnane X Receptor (hPXR) against the NCATS DSHEA and TCM libraries: Luminescence Readout (AID 1920060);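 note: HepG2 cells carrying hPXR luciferase reporter stimulated with rifampicin at 2 µM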
# Procedure, shortened: (§2)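 HepG2 hPXR-Luc, 2000 cells/well, charcoal-stripped FBS medium; 5 h attach; RIF 2 uM final; 24 h 37C/5% CO2; CellTiter-Fluor 1 h, fluor 405/540; ONE-Glo 30 min RT, lum.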
# [22] = Dual reporter qHTS for antagonist of Pregnane X Receptor (hPXR) against the NCATS DSHEA and TCM libraries: Fluorescence Readout (AID 1920061)
# Procedure, shortened: as §2
# [23] = system: Zika virus NS2B-NS3 protease; experiment: Primary screen GU AMC qHTS for Zika virus inhibitors (AID 1347154); note: nearly all actives have a fitted effect of over 70% in size
# Procedure, shortened: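 Unlinked Zika NS2B hydrophilic domain/NS3 protease domain noncovalent complex (25 nM final) in 10 mM Tris-HCl pH 8.0, 0.01% Tween 20, with AMC peptide substrate. Fluorescence (ex 340, em 450 nm) change over 15 min, room temperature; percent inhibition fitted to 4-parameter Hill equation.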
# [24] = Primary qHTS for small molecule stabilizers of the endoplasmic reticulum resident proteome: Secreted ER Calcium Modulated Protein (SERCaMP) assay (AID 1508630)
# Procedure, shortened: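 The SH-SY5Y reporter protocol was run at 3 concentrations up to 38.3 uM (primary) or 11 concentrations (follow-up): 16 h compound, 100 nM thapsigargin for 4 h, then extracellular luciferase luminescence.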
# [25] = qHTS for Inhibitors of Ubiquitin-specific Protease USP2a Using CHOP2 as the Reporter: K633 Counterscreen (AID 652168); note: series mostly up to about 57 µM
# Procedure, shortened: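 Detection-system control: fluorescence of K48-linked DiUb-4IQF substrate (100 nM as added) tracked over time, Ex 525/Em 598, with pinned compounds and no enzyme, in pH 8 Tris buffer containing beta-mercaptoethanol and 0.05% Chaps.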
# [26] = qHTS for Inhibitors of Ubiquitin-specific Protease USP2a Using CHOP2 as the Reporter: Cytotox Assay (AID 652170);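 note: HCT116 human colon cancer cells at 600 per well; series mostly up to about 46 µM; nearly all actives have a fitted effect of over 70% in size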
# Procedure, shortened: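 Cytotoxicity read as ATP luminescence (CellTiter-Glo) after 72 hr compound treatment at 37 deg C. Cells: HCT116, 600/well in DMEM plus 10% FBS. Normalization between DMSO-treated cells and cell-free wells.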
# [27] = biological target: Ubiquitin carboxyl-terminal hydrolase 2 (Homo sapiens) (UniProt O75604); experiment: qHTS for Inhibitors of Ubiquitin-specific Protease USP2a Using CHOP2 as the Reporter: K484 Substrate (AID 652173); details: USP2 cleavage of DiUb K48 IQF substrate, fluorescence
# Procedure, shortened: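 Kinetic fluorescence (Ex 525/Em 598) tracked cleavage of an internally quenched K48 di-ubiquitin substrate, added as a 100 nM solution. The enzyme was added as a 5 nM USP2 solution before compound pinning, with no-enzyme controls. Buffer: Tris pH 8, beta-mercaptoethanol, CHAPS.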
# Sequence of Glutathione peroxidase 1 (Homo sapiens) (P07203 whole entry, looked up): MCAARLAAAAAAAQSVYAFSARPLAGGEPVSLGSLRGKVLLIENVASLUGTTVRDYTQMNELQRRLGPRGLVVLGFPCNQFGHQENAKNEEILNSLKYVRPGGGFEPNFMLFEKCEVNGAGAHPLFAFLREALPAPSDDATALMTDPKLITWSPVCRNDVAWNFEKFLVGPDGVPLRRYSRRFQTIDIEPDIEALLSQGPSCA
# Sequence of Nuclear receptor subfamily 1 group I member 2 (Homo sapiens) (O75469 whole entry, looked up): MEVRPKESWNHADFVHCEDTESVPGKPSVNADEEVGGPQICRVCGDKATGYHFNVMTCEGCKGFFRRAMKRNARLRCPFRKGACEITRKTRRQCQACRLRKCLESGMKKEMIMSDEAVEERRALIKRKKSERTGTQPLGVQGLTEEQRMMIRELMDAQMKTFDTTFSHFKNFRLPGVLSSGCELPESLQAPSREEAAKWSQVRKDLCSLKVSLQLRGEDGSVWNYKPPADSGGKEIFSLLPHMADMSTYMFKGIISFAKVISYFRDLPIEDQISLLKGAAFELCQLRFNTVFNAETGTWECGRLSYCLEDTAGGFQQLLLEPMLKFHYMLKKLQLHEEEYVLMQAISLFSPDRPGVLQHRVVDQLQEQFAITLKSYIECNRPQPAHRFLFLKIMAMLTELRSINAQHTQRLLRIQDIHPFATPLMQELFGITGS
# Sequence of Cytochrome P450 2D6 (Homo sapiens) (P10635 whole entry, looked up): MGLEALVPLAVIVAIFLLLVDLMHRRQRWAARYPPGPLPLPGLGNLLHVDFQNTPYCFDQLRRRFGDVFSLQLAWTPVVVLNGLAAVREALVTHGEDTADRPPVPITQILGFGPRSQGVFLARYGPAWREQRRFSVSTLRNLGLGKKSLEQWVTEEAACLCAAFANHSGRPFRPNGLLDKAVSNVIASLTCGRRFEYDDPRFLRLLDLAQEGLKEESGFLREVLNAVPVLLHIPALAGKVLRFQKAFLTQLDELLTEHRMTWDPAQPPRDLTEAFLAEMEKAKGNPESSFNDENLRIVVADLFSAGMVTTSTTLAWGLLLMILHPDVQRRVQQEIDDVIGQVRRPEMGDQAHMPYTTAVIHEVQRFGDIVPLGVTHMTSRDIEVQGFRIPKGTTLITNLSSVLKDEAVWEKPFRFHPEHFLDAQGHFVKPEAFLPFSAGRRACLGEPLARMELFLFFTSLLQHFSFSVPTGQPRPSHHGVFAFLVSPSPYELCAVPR
# Sequence of Ubiquitin carboxyl-terminal hydrolase 2 (Homo sapiens) (O75604 whole entry, looked up): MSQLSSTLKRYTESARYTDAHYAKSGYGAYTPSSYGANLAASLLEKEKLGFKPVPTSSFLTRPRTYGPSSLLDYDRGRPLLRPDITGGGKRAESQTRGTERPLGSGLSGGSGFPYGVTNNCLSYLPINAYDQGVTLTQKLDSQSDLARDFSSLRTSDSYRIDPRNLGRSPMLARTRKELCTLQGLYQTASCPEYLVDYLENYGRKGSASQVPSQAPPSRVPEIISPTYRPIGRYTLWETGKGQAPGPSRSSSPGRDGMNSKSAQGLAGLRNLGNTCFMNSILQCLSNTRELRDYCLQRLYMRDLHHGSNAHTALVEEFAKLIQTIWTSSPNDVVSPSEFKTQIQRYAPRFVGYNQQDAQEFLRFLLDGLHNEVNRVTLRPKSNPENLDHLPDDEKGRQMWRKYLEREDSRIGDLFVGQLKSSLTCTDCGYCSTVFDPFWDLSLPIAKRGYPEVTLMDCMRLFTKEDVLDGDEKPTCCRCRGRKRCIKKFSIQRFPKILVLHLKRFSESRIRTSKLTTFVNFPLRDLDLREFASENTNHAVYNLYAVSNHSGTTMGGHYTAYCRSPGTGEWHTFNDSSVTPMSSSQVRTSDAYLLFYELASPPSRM
# Sequence of Nuclear receptor subfamily 1 group I member 3 (Homo sapiens) (Q14994 whole entry, looked up): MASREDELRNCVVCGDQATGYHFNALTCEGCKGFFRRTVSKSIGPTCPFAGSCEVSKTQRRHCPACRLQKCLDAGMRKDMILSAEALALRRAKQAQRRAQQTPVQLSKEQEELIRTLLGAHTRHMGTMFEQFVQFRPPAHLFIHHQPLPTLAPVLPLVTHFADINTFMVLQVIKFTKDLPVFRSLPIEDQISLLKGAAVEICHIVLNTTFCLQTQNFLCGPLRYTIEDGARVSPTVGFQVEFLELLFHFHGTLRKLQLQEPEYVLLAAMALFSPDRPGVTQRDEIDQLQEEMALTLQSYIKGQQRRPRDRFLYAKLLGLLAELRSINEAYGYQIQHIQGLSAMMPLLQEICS
# Sequence of Tyrosine-protein kinase Yes (Homo sapiens) (P07947 whole entry, looked up): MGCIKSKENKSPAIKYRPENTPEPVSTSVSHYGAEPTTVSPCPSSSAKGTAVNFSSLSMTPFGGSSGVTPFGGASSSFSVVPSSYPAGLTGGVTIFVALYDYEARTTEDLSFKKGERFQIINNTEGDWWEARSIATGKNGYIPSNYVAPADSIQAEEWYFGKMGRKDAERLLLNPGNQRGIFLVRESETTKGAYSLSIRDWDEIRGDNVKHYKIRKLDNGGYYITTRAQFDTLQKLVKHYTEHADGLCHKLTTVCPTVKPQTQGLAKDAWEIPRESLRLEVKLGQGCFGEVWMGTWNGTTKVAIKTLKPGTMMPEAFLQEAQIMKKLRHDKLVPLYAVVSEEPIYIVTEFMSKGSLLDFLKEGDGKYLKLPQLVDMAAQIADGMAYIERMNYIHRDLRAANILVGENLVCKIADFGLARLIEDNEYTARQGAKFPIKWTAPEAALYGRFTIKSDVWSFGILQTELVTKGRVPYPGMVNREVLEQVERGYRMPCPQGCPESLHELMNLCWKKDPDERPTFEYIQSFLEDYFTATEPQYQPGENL
# Sequence of Cytochrome P450 1A2 (Homo sapiens) (P05177 whole entry, looked up): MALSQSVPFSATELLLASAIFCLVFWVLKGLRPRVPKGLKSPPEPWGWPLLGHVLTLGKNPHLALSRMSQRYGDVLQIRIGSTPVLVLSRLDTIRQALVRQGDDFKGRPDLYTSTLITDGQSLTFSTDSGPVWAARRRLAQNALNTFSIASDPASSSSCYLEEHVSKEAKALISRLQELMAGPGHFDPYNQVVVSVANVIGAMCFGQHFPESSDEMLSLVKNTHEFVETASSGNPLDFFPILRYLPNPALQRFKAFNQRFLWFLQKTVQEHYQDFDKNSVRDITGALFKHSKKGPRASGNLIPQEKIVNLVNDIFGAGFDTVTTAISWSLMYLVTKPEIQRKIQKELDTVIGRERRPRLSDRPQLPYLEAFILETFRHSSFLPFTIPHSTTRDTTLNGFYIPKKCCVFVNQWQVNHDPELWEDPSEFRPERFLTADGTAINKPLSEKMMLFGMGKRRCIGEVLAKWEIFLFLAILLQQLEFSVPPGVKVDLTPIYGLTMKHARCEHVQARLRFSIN
# Sequence of Cytochrome P450 2C9 (Homo sapiens) (P11712 whole entry, looked up, canonical isoform): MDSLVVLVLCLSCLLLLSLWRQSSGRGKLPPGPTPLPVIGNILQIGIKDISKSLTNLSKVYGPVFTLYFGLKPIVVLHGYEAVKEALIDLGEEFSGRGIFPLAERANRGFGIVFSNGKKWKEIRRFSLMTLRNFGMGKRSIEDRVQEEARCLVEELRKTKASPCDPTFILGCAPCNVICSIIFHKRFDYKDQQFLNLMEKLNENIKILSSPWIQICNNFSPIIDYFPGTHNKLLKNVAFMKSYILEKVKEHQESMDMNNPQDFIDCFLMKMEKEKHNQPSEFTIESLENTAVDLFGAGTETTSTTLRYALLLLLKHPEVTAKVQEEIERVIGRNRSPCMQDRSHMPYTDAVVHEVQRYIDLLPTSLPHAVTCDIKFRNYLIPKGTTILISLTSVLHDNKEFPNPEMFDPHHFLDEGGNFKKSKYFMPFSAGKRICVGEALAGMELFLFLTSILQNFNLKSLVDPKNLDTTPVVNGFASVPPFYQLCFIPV
structure (smiles),measurement,setting,value
COc1ccc(-c2oc3ncnc(N)c3c2-c2ccc(NC(=O)Nc3cc(C(F)(F)F)ccc3F)cc2)cc1,Potency,[1],1040 nM (active)
same,outcome,[2],inactive
same,Potency,[3],4610 nM (active)
same,Potency,[4],5800 nM (active)
same,Potency,[5],6.51 µM (active) and inactive
same,Potency,[6],10.3 µM (active) and inactive
same,Potency,[7],inactive
same,Z-AUC,[8],0.736 (inactive)
same,Z-AUC,[8]; measured here: PEO1 parental Z-AUC,0.865
same,Z-AUC,[8]; measured here: PEO4 Z-AUC,0.712
Cc1cc(Nc2cc(C)c(C#N)c(NC(C)CCCC(C)(C)O)n2)n[nH]1 (stereo not given),Potency,[3],1460 nM (active)
same,Potency,[4],1300 nM (active)
same,Potency,[5],1.03 µM (active)
same,Potency,[6],1.16 µM (active)
same,Potency,[7],inactive
O=C(O[C@@H]1Cc2c(O)cc(O)cc2O[C@H]1c1cc(O)c(O)c(O)c1)c1cc(O)c(O)c(O)c1,Potency,[3],inactive
same,Potency,[4],inactive
same,outcome,[9],inactive
same,outcome,[10],inactive
same,outcome,[11],inactive
same,outcome,[12],inactive
same,outcome,[13],inactive
same,outcome,[14],inactive
same,Potency,[15],12600 nM (active)
same,outcome,[16],inactive
same,outcome,[17],inactive
same,max response,[18],-4.04% (inactive)
same,outcome,[19],inactive
same,outcome,[20],inactive
same,outcome,[21],inactive
same,outcome,[22],inactive
O=C(O)c1c[nH]c2c(ccc3ccccc32)c1=O,Potency,[3],inactive
same,Potency,[4],inactive
same,Potency,[5],inactive
same,Potency,[6],inactive
same,Potency,[7],inactive
CCN(CC)CCNc1ccc2ncn3c4ccc(O)cc4c(=O)c1c23,Potency,[3],1300 nM (active)
same,Potency,[4],1300 nM (active)
same,Potency,[5],0.0651 µM (active)
same,Potency,[6],0.058 µM (active)
same,Potency,[7],inactive
Cc1cc(C)c(/C=C2\C(=O)Nc3ccc(Cl)cc32)[nH]1,Potency,[3],inactive
same,Potency,[4],inactive
same,Potency,[5],inactive
same,Potency,[6],inactive
same,Potency,[7],inactive
O=c1cc(N2CCNCC2)oc2c(-c3ccccc3)cccc12,Potency,[3],7310 nM (active)
same,Potency,[23],inactive
same,Potency,[24],inactive
O=C(Nc1ccc(S(=O)(=O)Nc2nccs2)cc1)c1cc(-c2ccccc2)nc2ccccc12,outcome,[25],inactive
same,outcome,[26],inactive
same,Potency,[27],1370 nM (active)
same,Potency,[3],inactive
same,Potency,[4],inactive
same,Potency,[7],inactive
OCC(O)CCO/N=C1/C(c2c(O)[nH]c3ccccc23)=Nc2ccccc21 (stereo not given),Potency,[3],14600 nM (active)
same,Potency,[4],16400 nM (active)
same,Potency,[5],2.59 µM (active)
same,Potency,[6],2.59 µM (active)
same,Potency,[7],inactive
CCCCCC1CC1CC1CC1CCCCCCCC(=O)O (stereo not given),Potency,[3],inactive
same,Potency,[4],inactive
same,Potency,[5],inactive
same,Potency,[6],inactive
same,Potency,[7],inactive
Oc1cccc(Nc2ccnc3cc(-c4cccc(CN5CCOCC5)c4)sc23)c1,Potency,[3],7310 nM (active)
same,Potency,[4],8200 nM (active)
same,Potency,[5],1.64 µM (active)
same,Potency,[6],1.46 µM (active)
same,Potency,[7],inactive
